Screening data as filed in PubChem.
PTHR1 ag: activates the human parathyroid hormone receptor PTHR1; Q03431; HEK293 GP2 PTHR1 cells, GloSensor cAMP luminescence, 1 h; Potency, µM (highest dose often 115 µM), inactives show at the top dose activation, most hits filed as activators; hit rate 0.075% among 410,000; further: potency means the concentration at half of the fitted maximal effect; nearly all actives have a fitted effect of over 55% in size
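HEK-293-derived GP2 cells expressing PTHR1 and a GloSensor cAMP reporter, 3,000/well, plated overnight, given luciferin plus IBMX (each 0.5 mM as added) for 1 h at 37 °C, then compound for 1 h at 37 °C. Luminescence was read after 15 min at room temperature.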
TRHR enhancer-1: TRH receptor (human) allosteric enhancement; AID 493056; enhancement, % at 2 µM; hit rate 0.66% among 360,000; TRHR cells, fluo-8 calcium fluorescence, EC20 TRH enhancement; P34981; in the data active means enhancement above about 30%; further: 0% is about no effect
Target sequence (P34981 whole entry, looked up): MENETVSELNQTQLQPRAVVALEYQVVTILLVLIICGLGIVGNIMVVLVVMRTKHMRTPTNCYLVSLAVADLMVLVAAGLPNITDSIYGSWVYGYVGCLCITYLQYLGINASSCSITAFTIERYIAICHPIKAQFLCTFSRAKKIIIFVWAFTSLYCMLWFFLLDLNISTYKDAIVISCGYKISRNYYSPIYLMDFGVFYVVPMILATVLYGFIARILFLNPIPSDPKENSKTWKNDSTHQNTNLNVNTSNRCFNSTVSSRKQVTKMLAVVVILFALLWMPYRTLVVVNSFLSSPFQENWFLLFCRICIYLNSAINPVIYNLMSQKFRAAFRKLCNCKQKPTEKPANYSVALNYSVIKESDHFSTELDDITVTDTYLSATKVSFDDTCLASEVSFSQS
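TRHR-expressing cells loaded with fluo-8 calcium dye were read kinetically (ex 480/em 530) during compound addition, then stimulated with an EC20 of TRH (10 nM final). Enhancement of the Gq-mediated intracellular calcium response was scored.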
TRPML1 agonist: agonists of human TRPML1 channel; Q9GZU1; TRPML1-expressing cells, Ca2+ dye fluorescence, FDSS; hit rate 0.12% among 410,000; activation, % (test concentration not listed); AID 624414; in the data active means activation above about 50%; further: 0% is about no effect
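In this qHTS format, compounds were pin-transferred onto Ca8-dye-loaded TRPML1-DL cells induced with Tet overnight, and intracellular Ca2+ fluorescence was recorded kinetically for 110 s after a 10 s baseline. A subsequent 4uM final 54-4 (EC80) addition followed by a second 110 s read served as the antagonist phase.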
GLP1R cytotox: cytotoxicity in counter-screen for GLP-1R inverse agonists. hit rate 0.13% among 410,000. HEK293 cAMP-luciferase reporter cells, luminescence, 24 h. Potency, µM (titrated, usually from 38.3 µM), for the others: at the top dose activity change, negative = inhibition, actives largely listed as inhibitors. AID 624418;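 further: loss of luciferase light is scored as toxicity; potency means the concentration at half of the fitted maximal effect; on the % scale 0 is the no-effect control and ±100 the full control effect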
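Cells in DMEM/10% Nu serum/1% pen-strep, 1536-well format. Pre-incubated 12 h, dosed with 23 nL compound, incubated a further 24 h. Luciferase detection, 12 min at room temp, luminescence.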
TRHR agonist-1: TRH receptor (human) agonism | TRHR cells, calcium flux fluo-8, FDSS agonist mode | P34981 | hit rate 0.18% among 360,000 | activation, % at 2 µM; in the data active means activation above about 30%; further: 0% is about no effect
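In this calcium-flux screen, cells bearing human TRHR are dye-loaded with fluo-8, baselined for 10 cycles, then exposed to library compounds; positive kinetic calcium responses during the agonist phase mark hits, with TRH as control.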
TRPML1 inh: blocks the human TRPML1 channel; activity change, negative = inhibition, % (concentration not given with the values); hit rate 0.02% among 390,000; AID 624415; TRPML1-inducible cells, Ca2+ dye fluorescence, FDSS; hits give low values; inhibition of EC80 agonist-evoked calcium signal; Q9GZU1; in the data active means activity change below about -50%;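 further: stimulus is agonist 54-4 at its EC80 concentration; on the % scale 0 is the no-effect control and ±100 the full control effect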
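Tet-induced TRPML1-DL cells loaded with Ca8 no-wash calcium dye were read kinetically on FDSS. Compound addition was followed by EC80 agonist 54-4 (4 uM final); inhibition was read over 110 s.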
TRHR enhancer-2: human TRH receptor allosteric enhancement confirmation. shares compounds with TRHR enhancer-1. TRH receptor cell assay, enhancer confirmation qHTS. activity change, negative = inhibition, % at 46.1 µM. 970 tested, under 10 active. AID 493076;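 further: compound effect scored on response to added TRH at EC20 of 10 nM; 0% is about no effect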
TRHR agonist-2: human TRH receptor agonism confirmation; AID 493078; Potency, µM (top dose mostly 46.1 µM), for the others: at the top dose activation, usual class: activators; shares compounds with TRHR enhancer-1; hit rate 8% among 970; TRHR-expressing cells, agonist activation read-out; further: potency means the concentration at half of the fitted maximal effect; 0% is about no effect; nearly all actives have a fitted effect of over 75% in size
Active calls of the source: *; i = inactive; ? = inconclusive; · = not tested or not shown; [ ] = remark or other dose. Rows were chosen to be rich in hits. Some 0.93% of all compounds tested hit in one or more screens of this group. Unless noted, the call rests on the fitted dose curve; in most records, active means well fitted curve in the direction sought with a large enough effect; inconclusive means small, poorly fitted or top-dose-only effect, or another doubt; inactive means no such curve, though single readings can be large; an effect the other way counts as inactive or inconclusive.

SMILES	PTHR1 ag	TRHR enhancer-1	TRPML1 agonist	GLP1R cytotox	TRHR agonist-1	TRPML1 inh	TRHR enhancer-2	TRHR agonist-2
C=C1C=C(C(F)F)n2ncc(C(=O)N3CCCCC3)c2N1	·	·	-1	·	·	·	·	·
O=P1(c2ccccc2)C=Cn2c1cc1c2CCCC1 (centres undefined)	i	60*	1	9%	0	3	12	-1%
COc1ccc(-c2cc(C(F)F)nc(-n3nc(C)cc3C)n2)cc1	-30%	53*	-1	?	-1	3	-9	2%
CCCS(=O)(=O)Nc1c(C(=O)OC)[nH]c2ccccc12	i	-1	0	-2%	0	-27	·	·
Nc1[nH]c(=S)[nH]c(=O)c1N=O	·	·	-1	·	·	·	·	·
N#C/C(=C\c1ccc(Sc2ccccc2)o1)c1nc2ccccc2[nH]1	-45%	0	14	95%	3	-6	·	·
O=C1NC(=Nc2ccccc2Cl)S/C1=C\c1cc([N+](=O)[O-])ccc1O	-1%	0	9	-19%	8	-20	·	·
COC(=O)C1=C(C(=O)c2ccccc2)C(c2ccccc2)n2nnnc2N1 (centres undefined)	-13%	62*	0	-15%	1	14	1	-1%
CCOC(=O)C(NCCc1ccccc1)(NC(=O)CC)C(F)(F)F (centres undefined)	-18%	-9	0	-2%	0	5	·	·
COCCCN1C(=O)c2[nH]nc(-c3ccccc3O)c2C1c1ccc(OCc2ccccc2)cc1 (centres undefined)	-90%	-2	-1	?	0	36	·	·
C=CCC(CC)C(=O)NC(=O)N1CCCc2ccccc21 (centres undefined)	i	42*	1	-6%	0	-10	-5	0%
Cc1ccc(Cn2ccc(C3CC3)n2)cc1	-1%	51*	1	-10%	-1	-17	-1	-1%
Cc1c(-n2cc(C(=O)c3ccccc3O)cc(C#N)c2=O)c(=O)n(-c2ccccc2)n1C	-6%[57.5 µM]	-2	5	-10%	42*	-21	-8	?
CCc1ccccc1NC(=O)NC1CCCCC1	-14%	48*	0	-2%	0	-3	-3	0%
COc1ccccc1N1C(=O)c2cccc3c(N(C)CCO)ccc(c23)C1=O	-14%	5	17	106%	61*	-4	5	21µM*
Cc1ccc(C(=O)OCC(=O)N(C)c2ccccc2)cc1C	-7%	5	0	-4%	1	-10	·	·
COc1ccc(COC(=O)C2=C(C)NC(=O)NC2c2ccccc2OC(C)C)cc1 (centres undefined)	-13%	48*	-1	-25%	1	8	-3	3%
CNCC(=O)c1c[nH]c2ccccc12	·	·	-1	·	·	·	·	·
Brc1ccc[n+](CCC2CCCCC2)c1	·	·	0	·	·	·	·	·
Cc1ccc2[nH]c(CCN(C)C)c(CC#N)c2c1	i	66*	0	5%	0	-13	-6	?
O=C(NCCc1nc2ccccc2n1CCOc1cccc2ccccc12)C1CCCCC1	·	·	0	·	·	·	·	·
Cc1ccc(NC(=O)CSc2nc3ncccc3[nH]2)cc1F	i	5	1	0%	0	-1	·	·
O=C1c2ccccc2NC(c2ccccc2OCc2ccccc2)N1Cc1ccco1 (centres undefined)	·	·	-1	·	·	·	·	·
O=C(CCCCl)Oc1ccc2cc(-c3ccc4ccccc4n3)c(=O)oc2c1	-16%	2	25	i	32*	12	9	?
NC(=O)[C@@H]1CCCN1C(=O)[C@@H](Cc1cnc[nH]1)NC(=O)[C@@H]1CCC(=O)N1	18%	-12	0	-15%	85*	3	-25	0.015µM*
